Test results taken from PubChem BioAssay (EPA / NIEHS).
Records with an inconclusive call do not appear. Where a structure was tested more than once in an assay, its records may differ in their call. Activity calls are given as the source filed them. The calls were made as follows: active = hit-call score of the fitted dose curve at least 0.9, where 1 is the maximum; inconclusive = response in the unintended direction; inactive = score below 0.9.

Test: TOX21_p53_BLA_p3_viability: Viability Assessment in the Tox21 HCT-116 p53 Agonism Beta-lactamase Assay, Phase 3 (AID 2283593);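 also: cells exposed to compound for 16 h before reading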
Excerpt: TOX21_p53_BLA_p3 is a cell-based, single-readout assay that uses HCT116, a human intestinal cell line, […] in a 1536-well plate.TOX21_p53_BLA_p3_viability is an assay readout measuring cellular ATP content and detected with CellTiter-Glo Luciferase-coupled ATP quantitation.TOX21_p53_BLA_p3_viability used a type of viability reporter where loss-of-signal activity can be used to understand changes in the cell viability. Furthermore, this assay endpoint can be referred to as a secondary readout, because this assay has produced multiple assay endpoints where this one serves a viability function. To generalize the intended target to other relatable targets, this assay endpoint is annotated to the cell cycle intended target family, where the subfamily is cytotoxicity.
Thawing Method: Place 14 mL of pre-warmed thaw medium into a 15 mL of conical tub. Remove the vial of cells to be thawed from liquid nitrogen and thaw rapidly by placing at 37C in a water bath with gentle agitation for 1-2 minutes. Decontaminate the vial by wiping with 70% ethanol before opening in a biological safety cabinet. Transfer the vial contents drop-wise into 14 mL of thaw medium in a sterile 15-mL conical tub. Centrifuge cells at 900 rpm for 4 minutes and resuspend in thaw medium. Transfer contents to the T75 tissue culture flask containing Thaw Medium and place flask in a humidified 37C/5% CO2 incubator. Switch to growth medium at first passage.Propagation Method: Aspirate medium, rinse once in DPBS, add 0.25% Trypsin/EDTA and swirl to coat the cell evenly. Add an equal volume of Growth Medium to inactivate Trypsin after 2-3 minutes incubation at 37C. Centrifuge cells at 900 rpm for 4 minutes and resuspend in growth medium. Cell should be passage or fed at least twice a week.Assay Protocol: Harvest cells from culture in growth medium and resuspend in assay medium. 2.2 Dispense 4000 cells/5 uL/well into 1536-well black/clear bottom plates using a Multidrop dispenser. After the cells were incubated at 37C for 5 hours, 23 nL of compounds dissolved in DMSO were transferred to the assay plate by a PinTool resulting in a 217-fold dilution. Incubate the plates for 16 hours at 37C, 5% CO2. Add 1 uL of 6X LiveBLAzer FRET B/G (CCF4-AM) Substrate Mixture to each well using a BioRAPTR dispenser and incubate the plates at room temperature for 2 hours. Measure fluorescence intensity at 460 and 530 nm emission and 405 nm excitation by an Envision detector. Data is expressed as the ratio of 460nm/530nm emissions. Add 4 uL of Cell-titer Glo to each well using BioRAPTR and incubate the plates at room temperature for […]. For cell viability readout that measures cytotoxicity, 4 ul/well of CellTiter-Glo reagent was added into the assay plates using a Flying Reagent Dispenser. After 30 min incubation at room temperature, the luminescence intensity in the plates was measured using a ViewLux plate reader.
In the case of `CC(C)(C)NC(=O)[C@H]1CC[C@H]2[C@@H]3CC[C@H]4NC(=O)C=C[C@]4(C)[C@H]3CC[C@]12C`, the outcome is reported as “inactive”.
For `C=C[Si](OCCOC)(OCCOC)OCCOC`, the outcome was “inactive”.
In the case of `O=C(Nc1ccccc1)c1cc(Cl)ccc1O`, the outcome is reported as “inactive”.
With `C=CC(=O)OCCCCCCCCCC` the outcome was “inactive”.
For `COCC(=O)O`, the outcome was “inactive”.
With `O=C(Oc1ccccc1)c1ccccc1C(=O)Oc1ccccc1` the outcome was “inactive”.
In the case of `CC(C)(CO)COC(=O)C(C)(C)CO`, the outcome is reported as “inactive”.
With `c1ccc2c(c1)[nH]c1ccccc12` the outcome was “inactive”.
With `Oc1c(Cl)cc(Cl)c(Cl)c1Cl` the outcome was “inactive”.
For `CCCCC/C=C\C/C=C\CCCCCCCC(=O)O`, the outcome was “inactive” and the AC50 was 47.2 µM (active).
In the case of `C=CC(C)(CCC=C(C)C)OC(=O)C=Cc1ccccc1` (stereo not given), the outcome is reported as “inactive”.
For `CCC1COC(=O)O1` (stereo not given), the outcome was “inactive”.
For `CC(C)(O)Cc1ccccc1`, the outcome was “inactive”.
For `CCCCNC(=S)NCCCC`, the outcome was “inactive”.
For `C=CC(=O)OCCCCCCCC(C)C`, the outcome was “inactive”.
For `CC12CCC(CC1)C(C)(C)O2`, the outcome was “inactive”.
With `COc1ccc(C(=O)/C(Br)=C\C(=O)O)cc1` the outcome was “inactive” and the AC50 was 74.8 µM (active).
In the case of `O=C(OCc1ccccc1)c1ccc(O)cc1`, the outcome is reported as “inactive”.
In the case of `COc1ccc(-c2coc3cc(O)cc(O)c3c2=O)cc1`, the outcome is reported as “inactive”.
In the case of `CCCCCCCCCCCCc1ccc(O)cc1`, the AC50 is reported as 39.9 µM (active).
In the case of `CC(C)[N+](C)(CCOC(=O)C1c2ccccc2Oc2ccccc21)C(C)C`, the outcome is reported as “inactive”.
In the case of `O=C(O)/C=C/c1ccccc1`, the outcome is reported as “inactive”.
In the case of `Cc1c(C(=O)c2c[nH]n(C)c2=O)ccc(S(C)(=O)=O)c1C1=NOCC1`, the outcome is reported as “inactive”.
In the case of `CCc1cccc(C)c1N`, the outcome is reported as “inactive”.
For `CCCCCCCCCCCCCC(=O)OC(C)C`, the outcome was “inactive”.
In the case of `C=C(C)C(=O)OCC(O)COc1ccc(C(C)(C)c2ccc(OCC(O)COC(=O)C(=C)C)cc2)cc1` (stereo not given), the outcome is reported as “inactive”.
For `Nc1ncnc2nc[nH]c12`, the outcome was “inactive”.
For `O=C(Cl)c1ccc(C(=O)Cl)cc1`, the outcome was “inactive”.
For `CC(=O)OCCc1ccccc1`, the outcome was “inactive”.
For `CCCCC(CC)COC(=O)/C=C/c1ccc(OC)cc1` (stereo not given), the outcome was “inactive”.
In the case of `CC(=O)CCC=C(C)C`, the outcome is reported as “inactive”.
With `CC1(C)[C@@H]2CC[C@@]1(C)C(=O)C2` the outcome was “inactive”.
For `Oc1ccc(-c2ccccc2)c(Cl)c1`, the outcome was “inactive”.
In the case of `CCOC(=O)c1ccc(C)cc1`, the outcome is reported as “inactive”.
For `COC(=O)CC(C)CCC=C(C)C` (stereo not given), the outcome was “inactive”.
With `CCCC1CCCC(=O)O1` (stereo not given) the outcome was “inactive”.
For `O=C(O)c1ccc2c(c1)C(=O)OC2=O`, the outcome was “inactive”.
In the case of `Fc1ccc(Br)cc1`, the outcome is reported as “inactive”.
